# Laboratory results as given in the supplement of paper PMC10037445.
# The full ranking holds about 2,900 compounds; the median of “NF-kB SEAP reporter activity, fold change vs agonist alone” is about 0.99, and the highest 2% start at about 2.6. Only a selection was taken, and the highest values are over-represented in it overall.
# Experiments:
# RAW-Dual [1] = test: NF-kB SEAP reporter activity, fold change vs agonist alone; cytotoxicity flag (confluency mask): not cytotoxic; higher = enhanced NF-kB activity
# Summary of the method: (§1)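 Library stock was pin-tooled at 50 nL into 384-well plates of RAW-Dual macrophages (50,000 cells/well, DMEM), followed 1 h later by a PRR agonist, and the cells were kept at 37 °C, 5% CO2. Supernatant collected after 20 hours was read for IRF by QuantiLuc luminescence and for NF-κB by QuantiBlue absorbance at 620 nm. Reporter activity is fold change over agonist-alone wells, and a well counted as cytotoxic when its IncuCyte confluency was below 70% of agonist controls in both mask sets.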
# RAW-Dual [2] = test: NF-kB SEAP reporter activity, fold change vs agonist alone; higher = enhanced NF-kB activity; conditions: cytotoxicity flag (confluency mask): not cytotoxic
# Summary of the method: as §1
# [3] = agonist: ODN 1826 (TLR9) 0.5 ug/mL
# [4] = agonist: Pam2CSK4 (TLR2/6) 0.1 ug/mL
# [5] = agonist: Pam3CSK4 (TLR2/1) 0.1 ug/mL
# [6] = library stock concentration (final ~1000-fold dilution): 10 mM, agonist: MPLA (TLR4) […]
# [7] = library stock concentration (final ~1000-fold dilution): 10 mM, agonist: Imiquimod (TLR7) […]
# [8] = library stock concentration (final ~1000-fold dilution): 10 mM water, agonist: Imiquimod (TLR7) […]
# [9] = library stock concentration (final ~1000-fold dilution): 10 mM water, agonist: MPLA (TLR4) […]
structure (smiles),measurement,setting,value
O=c1n(CCCN2CCN(c3cccc(Cl)c3)CC2)nc2ccccn12 (library stock concentration (final ~1000-fold dilution): 10 mM),NF-kB SEAP reporter activity,RAW-Dual [1]; agonist: LPS (TLR4) 0.1 ug/mL,2.72
same,NF-kB SEAP reporter activity,RAW-Dual [1]; [3],1.65
same,NF-kB SEAP reporter activity,RAW-Dual [1]; [4],1.15
same,NF-kB SEAP reporter activity,RAW-Dual [1]; [5],1.22
CCc1nn(CCCN2CCN(c3cccc(Cl)c3)CC2)c(=O)n1CCOc1ccccc1.Cl,NF-kB SEAP reporter activity,RAW-Dual [2]; [6],0.878
O=c1n(CCCN2CCN(c3cccc(Cl)c3)CC2)nc2ccccn12,NF-kB SEAP reporter activity,RAW-Dual [2]; [7],2.36
same,NF-kB SEAP reporter activity,RAW-Dual [2]; [6],2.42
Cl.O=c1n(CCCN2CCN(c3cccc(Cl)c3)CC2)nc2ccccn12,NF-kB SEAP reporter activity,"RAW-Dual [2]; library stock concentration (final ~1000-fold dilution): 2 mM, agonist: Imiquimod (TLR7) […]",1.05
same,NF-kB SEAP reporter activity,"RAW-Dual [2]; library stock concentration (final ~1000-fold dilution): 2 mM, agonist: MPLA (TLR4) […]",1.08
Cl.O=c1n(CCCN2CCN(c3cccc(Cl)c3)CC2)nc2ccccn12 (library stock concentration (final ~1000-fold dilution): 2 mM),NF-kB SEAP reporter activity,RAW-Dual [1]; agonist: LPS (TLR4) 0.1 ug/mL,1.15
same,NF-kB SEAP reporter activity,RAW-Dual [1]; [3],1.04
same,NF-kB SEAP reporter activity,RAW-Dual [1]; [4],1.1
same,NF-kB SEAP reporter activity,RAW-Dual [1]; [5],1.37
CCc1nn(CCCN2CCN(c3cccc(Cl)c3)CC2)c(=O)n1CCOc1ccccc1.Cl (library stock concentration (final ~1000-fold dilution): 10 mM),NF-kB SEAP reporter activity,RAW-Dual [1]; agonist: LPS (TLR4) 0.1 ug/mL,0.981
same,NF-kB SEAP reporter activity,RAW-Dual [1]; [3],0.799
same,NF-kB SEAP reporter activity,RAW-Dual [1]; [4],0.822
same,NF-kB SEAP reporter activity,RAW-Dual [1]; [5],0.646
COc1nc(N)nc2c1ncn2C1OC(CO)C(O)C1O (stereo not given),NF-kB SEAP reporter activity,RAW-Dual [2]; [7],0.924
same,NF-kB SEAP reporter activity,RAW-Dual [2]; [6],0.994
COc1nc(N)nc2c1ncn2C1OC(CO)C(O)C1O (stereo not given) (library stock concentration (final ~1000-fold dilution): 10 mM),NF-kB SEAP reporter activity,RAW-Dual [1]; agonist: LPS (TLR4) 0.1 ug/mL,1.43
same,NF-kB SEAP reporter activity,RAW-Dual [1]; [3],0.996
same,NF-kB SEAP reporter activity,RAW-Dual [1]; [4],1.08
same,NF-kB SEAP reporter activity,RAW-Dual [1]; [5],1.23
CCOc1ccc(CC2NC(=O)CCSSCC(C(=O)N3CCCC3C(=O)NC(CCCN)C(=O)NCC(N)=O)NC(=O)C(CC(N)=O)NC(=O)C(C(C)O)NC(=O)C(C(C)CC)NC2=O)cc1 (stereo not given) (library stock concentration (final ~1000-fold dilution): 10 mM water),NF-kB SEAP reporter activity,RAW-Dual [1]; agonist: LPS (TLR4) 0.1 ug/mL,1.22
same,NF-kB SEAP reporter activity,RAW-Dual [1]; [3],1.15
same,NF-kB SEAP reporter activity,RAW-Dual [1]; [4],1.22
same,NF-kB SEAP reporter activity,RAW-Dual [1]; [5],1.02
CCOc1ccc(CC2NC(=O)CCSSCC(C(=O)N3CCCC3C(=O)NC(CCCN)C(=O)NCC(N)=O)NC(=O)C(CC(N)=O)NC(=O)C(C(C)O)NC(=O)C(C(C)CC)NC2=O)cc1 (stereo not given),NF-kB SEAP reporter activity,RAW-Dual [2]; [8],0.981
same,NF-kB SEAP reporter activity,RAW-Dual [2]; [9],1.06
COc1cc2c(cc1OC)C(=O)C(CC1CCN(Cc3ccccc3)CC1)C2.Cl (stereo not given) (library stock concentration (final ~1000-fold dilution): 10 mM water),NF-kB SEAP reporter activity,RAW-Dual [1]; agonist: LPS (TLR4) 0.1 ug/mL,1.35
same,NF-kB SEAP reporter activity,RAW-Dual [1]; [3],1.16
same,NF-kB SEAP reporter activity,RAW-Dual [1]; [4],1.28
same,NF-kB SEAP reporter activity,RAW-Dual [1]; [5],1.29
COc1cc2c(cc1OC)C(=O)C(CC1CCN(Cc3ccccc3)CC1)C2.Cl (stereo not given),NF-kB SEAP reporter activity,RAW-Dual [2]; [8],0.84
same,NF-kB SEAP reporter activity,RAW-Dual [2]; [9],1.08
